# Bioassay records (PubChem)
# ATXN2 expr inh – reduces ATXN2 reporter expression in HEK-293 cells. Potency, µM (highest dose often 57 µM), without a hit: at the highest dose activity change, negative = inhibition, most hits filed as inhibitors. AID 1745845. 360,000 tested, 0.72% active. HEK-293 ATXN2-luciferase reporter, luminescence, 24 h; note: % is set by controls: 0 for no effect and ±100 for the full control effect; nearly all actives have a fitted effect of over 55% in size
#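 qHTS (up to 57 uM final) was run with 24 h compound exposure of reporter cells at 37 °C. Each well was multiplexed: SteadyGlo luminescence measured ATXN2-luciferase expression after a fluorogenic Gly-Phe-AFC viability readout (25 uM final).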
# HepG2 viability – kills HepG2 cells in TGF-b inhibitor counter-screen; HepG2 CAGA-GFP viability, ATP luminescence, 18 h; Potency, µM (titrated, usually from 46.1 µM), inactives show at the top dose activity change, negative = cytotoxicity, most hits filed as cytotoxic; 410,000 tested, 0.76% active
#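 CellTiter-Glo luminescence gave cytotoxicity after 18 hours at 37 degrees C. The cells were HepG2 CAGA-GFP in 1% FBS DMEM, stimulated with 500 pg/mL TGF-beta after compound addition. %Activity was normalised to no-cell wells (complete cell-killing) and DMSO (no toxicity), and curves were fitted and classified.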
# TGFb inhibitor – inhibitors of TGF-b signaling | 410,000 tested, 1.2% active | HepG2 CAGA-GFP TGF-b/SMAD3 reporter, GFP fluorescence, 18 h; TGF-beta stimulated, 500 pg/mL final | Potency, µM (doses to about 46.1 µM), without a hit: at the top dose activity, negative = inhibition, usual class: inhibitors; note: % is set by controls: 0 for no effect and ±100 for the full control effect; nearly all actives have a fitted effect of over 65% in size
#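 TGF-beta reporter screen: HEPG2 CAGA-GFP, 1% FBS, 500 pg/mL TGF-beta final, 18 h; per-cell GFP summed per well; curves fitted and categorized by class.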
# Gal4-VP16 FLuc – Gal4-VP16 reporter inhibition counter-screen | Drosophila S2 Gal4-VP16 UAS-luciferase, luminescence, 20 h | Potency, µM (highest dose often 53.6 µM), for inactives: at the highest dose activity, negative = inhibition, usual class: inhibitors | 310,000 tested, 3.5% active;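 note: Gal4-VP16 expression switched on by copper sulfate through the metallothionein promoter; % is set by controls: 0 for no effect and ±100 for the full control effect; nearly all actives have a fitted effect of over 50% in size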
# ATXN viability – viability counter-screen for ATXN expression inhibitors | S2 cells (HEK-293 line with an ATXN2-luciferase reporter) viability, CellTiter-Fluor protease fluorescence, 24 h | Potency, µM (titrated, usually from 56.7 µM), actives largely listed as cytotoxic | 400,000 tested, 0.49% active | AID 651635; note: nearly all actives have a fitted effect of over 40% in size
# RORg inh – ROR gamma (mouse) transcription inhibition. P51450. Potency, µM (highest dose often 53.6 µM), inactives show at the top dose activity change, negative = inhibition, actives largely listed as inhibitors. Drosophila S2 Gal4-RORgamma UAS-luciferase reporter, 20 h. 310,000 tested, 5.4% active; note: % is set by controls: 0 for no effect and ±100 for the full control effect; nearly all actives have a fitted effect of over 60% in size
# Target sequence (P51450 whole entry, looked up, the tested form may be a part): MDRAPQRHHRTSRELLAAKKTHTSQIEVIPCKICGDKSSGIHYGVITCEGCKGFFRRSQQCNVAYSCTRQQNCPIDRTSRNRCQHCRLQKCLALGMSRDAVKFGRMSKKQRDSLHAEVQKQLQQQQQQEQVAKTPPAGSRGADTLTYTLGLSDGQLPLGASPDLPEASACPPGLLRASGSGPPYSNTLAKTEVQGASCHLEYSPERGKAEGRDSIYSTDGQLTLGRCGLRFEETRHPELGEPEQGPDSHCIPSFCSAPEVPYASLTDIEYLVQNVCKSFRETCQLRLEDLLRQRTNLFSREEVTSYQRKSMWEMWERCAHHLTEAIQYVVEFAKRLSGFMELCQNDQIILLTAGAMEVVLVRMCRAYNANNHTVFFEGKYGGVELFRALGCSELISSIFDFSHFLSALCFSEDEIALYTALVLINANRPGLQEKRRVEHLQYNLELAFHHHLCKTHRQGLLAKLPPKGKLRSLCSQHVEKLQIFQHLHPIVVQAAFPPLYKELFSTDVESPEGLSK
#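 A Gal4/UAS one-hybrid system in insect cells: metallothionein-promoter Gal4–ROR gamma fusion plus Photinus luciferase reporter. Copper sulfate 700 uM final, 20 hr ambient incubation, luminescent detection after 10 min with reagent.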
# * = called active by the depositor; i = inactive; ? = inconclusive; · = no result shown; ! = not active in a repeat; [ ] = dose if it differs, or a comment. Rows were chosen to be rich in hits. Some 6.3% of all compounds tested hit in one or more screens of this group. Calls come from the whole dose curve; as a rule, active = well fitted curve in the direction sought with a large enough effect; inconclusive = small, poorly fitted or top-dose-only effect, or another doubt; inactive = no such curve, though single readings can be large; an effect the other way counts as inactive or inconclusive. Potency is the fitted concentration of half-maximal effect.
SMILES,ATXN2 expr inh,HepG2 viability,TGFb inhibitor,Gal4-VP16 FLuc,ATXN viability,RORg inh
O=c1[nH]c(Cc2ccccn2)nc2scc(-c3ccccc3Cl)c12,-15%,-22%,6%,11µM*,i,6.3µM*
Cc1cccc(CNc2ncnc3ccc(-c4c(C)noc4C)cc23)c1,·,·,·,13%,·,2µM*
COc1ccc(CNCCC(c2ccccc2)c2ccc3c(c2)OCO3)cc1 (configuration not stated),25µM*!,-98%,22µM*,?,22µM*,?
CCC(Nc1ccc(-c2nc(-c3cccnc3)no2)cc1[N+](=O)[O-])c1ccccc1 (configuration not stated),11%,-5%,?,·,i,·
N#CC1=C(N)C2=CCCC[C@H]2[C@H](c2ccccc2)C1(C#N)C#N,-18%,-38%,?,-8%,i,-32%
Cc1nc(CN2CCN(C(=O)CC3(c4ccccc4Cl)CC(=O)N(C)C3=O)CC2)cs1 (configuration not stated),·,·,·,·,i,·
O=C(Cc1ccc(NC(=O)N2CCCCc3ccccc32)cc1)NCc1cccc(Br)c1,9%,3%,-2%,·,i,·
Cc1cccc(/C=N/Nc2nncc3ccccc23)c1,-14%,-30%,0%,20µM*,i,2.5µM*
Cc1nn(CCC(N)=S)c2nc(-c3cccs3)cc(C(F)(F)F)c12,-2%,-13%,-1%,6.3µM*,i,7.1µM*
O=C1CC(c2cccc(Cl)c2)c2cc3c(cc2N1)CCC3 (configuration not stated),?,-53%,10µM*,?,?,?
CCNC(=S)NNC(=O)C1CCCCC1,2%,2%,16%,?,i,13µM*
O=S(=O)(CCN1CCOCC1)c1ccc(Oc2ccc(S(=O)(=O)CCN3CCOCC3)cc2)cc1,-20%,-6%,0%,7.9µM*,i,?
CCOC(=O)c1ccc(NC(=S)NC2CC(C)(C)NC(C)(C)C2)cc1,?,11µM*,?,0%,?,-4%
COc1ccc2c(c1)OC(C)CN(CCNC(=O)c1csc(-c3cccs3)n1)C2 (configuration not stated),·,·,·,·,i,·
C=C1C=C(C(F)F)n2ncc(C(=O)Nc3ccc(Br)cc3C(F)(F)F)c2N1,·,-10%,3%,·,·,·
CCCc1ccc(S(=O)(=O)N2CCC(c3nnnn3-c3ccc(OC)cc3)CC2)cc1,·,-10%,-1%,·,·,·
S=C(NCc1ccco1)Nc1ccc(N2CCOCC2)cc1,10%,0%,-15%,-3%,i,-13%
CCc1ccccc1OC[C@@H](O)CN[C@H]1CCCc2ccccc21,?,-104%,?,14µM*,?,7.1µM*
COc1ccc(CNC(=O)C2Cc3c(-c4ccccc4)ccnc3O2)cc1OC (configuration not stated),-2%,5%,2%,·,i,·
Cc1ccn2cc(-c3ccc(O)c(O)c3)nc2c1,·,-66%,11µM*,13µM*,?,-39%
Cc1ccc(NC(=S)NCCc2ccccc2)nc1,28%,-18%,-23%,5µM*,?,0.5µM*
CCCn1c(C(O)c2ccc(C)cc2)nc2ccccc21 (configuration not stated),·,-7%,?,?,i,2.8µM*
CC1=CC2=NC(=O)CC(C)(C(=O)N(CC(=O)NC3CCCC3)Cc3ccccc3)N2C=C1 (configuration not stated),5%,10%,-4%,1%,i,4%
CCCCCCCN(CC)CCCC(O)c1ccc(NS(C)(=O)=O)cc1 (configuration not stated),?,·,·,·,i,·
Cc1ccsc1/C=N/NC(=O)c1ccncc1,?,7%,4%,7.1µM*,?,3.5µM*
SMILES,ATXN2 expr inh,HepG2 viability,TGFb inhibitor,Gal4-VP16 FLuc,ATXN viability,RORg inh
CO[C@H]1CC[C@@]2(C)[C@@H](CC[C@@H]3[C@@H]2CC[C@@]2(C)[C@H]3C[C@H](C(=O)O)O[C@]23CCCO3)C1,-5%,16µM*,2%,·,i,·
CCCCCC(O)(c1ccc(OC)cc1)C(CN1CCOCC1)c1ccccc1 (configuration not stated),-32%,-20%,13µM*,-6%,?,?
CCN(CC)S(=O)(=O)c1cc(NC(=O)C(=O)c2c(-c3ccccc3)cc3ccccn23)ccc1C,-16%,-9%,-30%,-3%,i,-20%
C=C1/C(=C\C=C2/CCC[C@]3(C)[C@@H]([C@H](C)OCCC(C)(C)O)CC[C@@H]23)C[C@@H](O)C[C@@H]1O,·,·,·,·,i,·
O=C1CNC(=S)N1c1nc2ccccc2s1,13%,-3%,1%,5.6µM*,i,0.79µM*
CC1(C(=O)NS(=O)(=O)c2ccc(Cl)cc2)CCN1C(=O)Cc1ccccc1Cl (configuration not stated),2%,-2%,-12%,·,i,·
O=C(O)c1cc(N/N=C/c2ccc3c(c2)OCO3)ccc1Cl,36%,0%,14%,-15%,i,?
CC(C)(C)c1ccc(OCc2ccc(C(=O)N/N=C3\CC4CC=CC34)cc2)cc1 (configuration not stated),?,-37%,-18%,4.5µM*,i,7.9µM*
CCOC(=O)c1ccc(NC(=O)CC(=O)Nc2ccc3nc4n(c(=O)c3c2)CCCCC4)cc1,-28%,-41%,?,·,?,·
CCCc1nn2c(=O)cc(COC(=O)c3ccccc3NC(=O)c3cccs3)nc2s1,-2%,-3%,-2%,·,i,·
O=C(N/N=C/c1ccc(O)cc1O)C1CC1,·,8%,-2%,·,i,·
O=C(Nc1c2c(nn1-c1ccccc1)CS(=O)C2)c1ccc2c(c1)OCO2 (configuration not stated),4%,-17%,2%,-15%,i,4%
O=c1cc(C(F)(F)F)nc(SCc2cccnc2)[nH]1,·,-2%,-7%,-1%,i,-3%
CC1C(=O)C(=O)C=CN1C (configuration not stated),·,·,·,-1%,·,-7%
COCCNC(=S)N/N=C(\C)c1cccc(C(F)(F)F)c1,-4%,-17%,-9%,5µM*,i,2.5µM*
CCOC(=O)/C=C1\CN(Cc2cc(OC)c(OC)c(OC)c2)S(=O)(=O)c2ccc(C(F)(F)F)cc21,?,-15%,8.9µM*,?,?,67%
C/C(=N\NC(=O)c1ccccc1NC(=O)c1ccc(Cl)cc1)c1ccncc1,·,1.3µM*,4%,0.89µM*,i,0.56µM*
Cc1ccc(NS(=O)(=O)c2cc([N+](=O)[O-])ccc2NNC(=S)Nc2cc(C)ccc2C)c(C)c1,20µM*,-72%,?,?,16µM*,?
CCOC(=O)c1c(C(F)(F)C(F)(F)C(F)(F)C(F)(F)F)n[nH]c1C,-14%,13µM*,?,2%,i,18%
Cc1nn(-c2ccccc2)c(Cl)c1/C=N/Nc1nc2ccccc2[nH]1,12%,-11%,-7%,?,i,?
